Assay results reported in PubChem BioAssay (NCATS).
Values joined by “and” are separate entries in the source; they are usually repeats but may differ in a detail not shown here. Equal values may be shown once. Results filed as inconclusive are left out. Active and inactive are the calls of the source. Unless noted, calls come from the whole dose curve; as a rule, active = well fitted curve in the direction sought with a large enough effect; inconclusive = small, poorly fitted or top-dose-only effect, or another doubt; inactive = no such curve, though single readings can be large; an effect the other way counts as inactive or inconclusive.

What was measured:
[1] = qHTS Assay for Lipid Storage Modulators (AID 1519; calls by dose curve; for activity change, negative = inhibition: % is set by controls: 0 for no effect and ±100 for the full control effect); details: Drosophila S3 cells, BODIPY lipid droplet/cell ratio, laser cytometry, cells loaded with oleic acid
Summary of the method: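 Cells seeded at 5,000 per well were treated with compounds over a concentration series and loaded with oleic acid (400 uM, as added). Lipid droplet fluorescence (488 nm excitation, 500-530 nm channel) was read by laser-scanning cytometry and normalized to 20 uM Triacsin C.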

[2] = target: Ubiquitin carboxyl-terminal hydrolase 1 (Homo sapiens) (UniProt O94782); experiment: Inhibitors of USP1/UAF1: Pilot qHTS (AID 504865);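 note: rhodamine fluorescence freed from ubiquitin-rhodamine substrate followed over time; top concentration of the series differs between compounds; % is set by controls: 0 for no effect and ±100 for the full control effect; nearly all actives have a fitted effect of over 35% in size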
Summary of the method: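 1nM USP1/UAF1 + cpd, 15 min RT; start w/ Ub-Rho 150nM final; kinetic FL 480/540 nm, 6 reads q60 s. Buffer 50mM HEPES pH 7.8, 0.5mM EDTA, 1mM TCEP, 0.01% Tween-20, 0.1 mg/ml BSA.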

[3] = target: Cytochrome P450 3A4 (Homo sapiens) (UniProt P08684); experiment: qHTS Assay for Inhibitors and Substrates of Cytochrome P450 3A4 (AID 884); note: nearly all actives have a fitted effect of over 50% in size; note: potency is the fitted concentration of half-maximal effect; for activity change, negative = inhibition: % is set by controls: 0 for no effect and ±100 for the full control effect
Summary of the method: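 20 nM human CYP3A4 with 25 uM Luciferin-PPXE (at KM) in 200 mM KPO4, preincubated 10 min with compound; NADPH regeneration started a 60 min RT reaction. Luciferin detected by luminescence, normalized to 57 uM ketoconazole as full inhibition.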

[4] = Confirmation and Secondary Assay for Modulators of Hemoglobin Beta Chain Splicing at IVS2 654 locus (AID 910);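 note: HeLa cells stably carrying EGFP split by mutant beta-globin IVS2-654 intron; % of control where 0% means no effect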
Summary of the method: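 Readout: per-well total peak green fluorescence (488 nm ex, 500–520 nm em) from objects 5–250 µm, reflecting correct splicing of an EGFP-654 reporter. Compounds were applied for 2 days at 37 °C to overnight-plated HeLa EGFP-654 cells; controls were DMSO and 500 nM IVS2-654 PNA.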

[5] = Confirmation and Secondary Assay for Modulators of Hemoglobin Beta Chain Splicing at IVS2 705 locus (AID 930);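 note: HeLa cells stably expressing the EGFP-705 splicing reporter; GFP fluorescence per well restored by corrected splicing of the IVS2-705 intron in EGFP; % of control where 0% means no effect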
Summary of the method: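 HeLa cells stably carrying EGFP interrupted by mutant beta-globin intron 2 (IVS2-705) treated 2 days at 37C with compound; 500 nM antisense PNA as control. Correct splicing read as total peak GFP intensity per well by laser-scanning cytometry.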

[6] = target: Cytochrome P450 3A4 (Homo sapiens) (UniProt P08684); experiment: qHTS Assay for Activators of Cytochrome P450 3A4 (AID 885); note: nearly all actives have a fitted effect of over 65% in size
Summary of the method: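 Signal was normalized against complete inhibition by 57 uM ketoconazole. The reaction used 20nM CYP3A4 with 25uM Luciferin-PPXE, 10-min compound preincubation and a 60-min NADPH-supported step at RT.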

[7] = measured here: cell count channel max response
[8] = measured here: lipid channel max response

Chain of Cytochrome P450 3A4 (Homo sapiens) (P08684 whole entry, looked up): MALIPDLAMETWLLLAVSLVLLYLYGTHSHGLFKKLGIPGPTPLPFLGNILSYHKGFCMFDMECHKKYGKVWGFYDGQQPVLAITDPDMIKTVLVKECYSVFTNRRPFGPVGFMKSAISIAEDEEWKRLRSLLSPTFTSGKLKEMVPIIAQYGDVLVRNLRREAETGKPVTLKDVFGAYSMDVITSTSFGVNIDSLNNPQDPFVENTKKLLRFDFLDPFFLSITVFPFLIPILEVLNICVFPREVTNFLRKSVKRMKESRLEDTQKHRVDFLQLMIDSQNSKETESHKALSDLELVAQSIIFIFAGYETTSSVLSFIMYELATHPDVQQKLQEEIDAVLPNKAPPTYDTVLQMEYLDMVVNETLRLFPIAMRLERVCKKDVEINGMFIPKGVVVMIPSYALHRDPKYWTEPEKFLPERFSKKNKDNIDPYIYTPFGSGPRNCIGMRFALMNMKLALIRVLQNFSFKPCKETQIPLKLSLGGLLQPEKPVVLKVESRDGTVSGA
Chain of Ubiquitin carboxyl-terminal hydrolase 1 (Homo sapiens) (O94782 whole entry, looked up): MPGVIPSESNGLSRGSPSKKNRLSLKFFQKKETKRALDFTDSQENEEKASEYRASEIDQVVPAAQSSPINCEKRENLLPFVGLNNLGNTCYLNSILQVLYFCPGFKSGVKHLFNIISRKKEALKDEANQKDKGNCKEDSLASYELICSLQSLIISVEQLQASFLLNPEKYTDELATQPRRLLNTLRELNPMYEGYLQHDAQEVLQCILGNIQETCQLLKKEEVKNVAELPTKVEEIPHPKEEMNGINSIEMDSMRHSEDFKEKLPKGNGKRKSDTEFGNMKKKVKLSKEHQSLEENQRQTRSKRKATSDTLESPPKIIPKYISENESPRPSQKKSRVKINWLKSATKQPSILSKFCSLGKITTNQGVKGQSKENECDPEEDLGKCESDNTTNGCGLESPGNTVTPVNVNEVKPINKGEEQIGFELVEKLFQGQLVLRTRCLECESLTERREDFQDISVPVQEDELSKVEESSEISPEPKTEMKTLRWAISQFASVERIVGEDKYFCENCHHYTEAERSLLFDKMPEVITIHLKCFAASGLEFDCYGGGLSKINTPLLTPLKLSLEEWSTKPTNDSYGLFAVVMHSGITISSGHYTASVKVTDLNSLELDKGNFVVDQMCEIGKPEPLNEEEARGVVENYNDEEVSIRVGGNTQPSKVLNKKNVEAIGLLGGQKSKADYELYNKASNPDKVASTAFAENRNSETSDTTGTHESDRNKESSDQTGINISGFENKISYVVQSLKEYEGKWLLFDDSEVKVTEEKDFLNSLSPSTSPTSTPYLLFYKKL

Row | SMILES | activity change, negative = inhibition ([1]; at 57.5 µM (top of the series)) | max response [1, 7] | max response [1, 8] | Potency [2] | activity change, negative = inhibition ([1]; at 25.7 µM (top of the series)) | Potency [3] | Potency [4] | Potency [5] | Potency [6]
1 | COc1cc(C2c3cc4c(cc3C(O)[C@H]3COC(=O)C23)OCO4)cc(OC)c1OC (some centres undefined) | 6.7% (inactive) and 5.22% (inactive) | -4.29% and 22% | 2.15% and 29.3% | inactive |  |  |  |  | 
2 | COc1cc2c(c(OC)c1OC)-c1ccc(OC)c(=O)cc1[C@H](NC(C)=O)CC2 |  | -13.6% | -22.5% | inactive | -7.92% (inactive) |  |  |  | 
3 | Cc1cc(OC(=O)N2CCCCC2)c(C(C)C)cc1[N+](C)(C)C | 8.28% (inactive) | 17.5% | 31.1% | inactive |  | inactive | inactive | inactive | 
4 | Cc1[nH]c2ccccc2c1CN(C)C | 11.5% (inactive) | 9.14% | 21.3% | inactive |  | 12.6 µM (active) | inactive | inactive | inactive
5 | CCC(C)C(=O)OC1C(O)C2C(CN3CC(C)CCC3[C@]2(C)O)C2C[C@]34O[C@@]5(O)C(OC(=O)C(C)(O)C(C)O)CCC3(C)C5C(OC(C)=O)C(OC(C)=O)C4[C@@]21O (some centres undefined) | 4.38% (inactive) | 24.4% | 35.3% | inactive |  | inactive | inactive |  | 
6 | CNc1ccccc1C(=O)O | -0.857% (inactive) | 25% | 25.4% | inactive |  | inactive | inactive | inactive | 
7 | C[C@@]12CCC3C(CC[C@@H]4CC(O)CC[C@@]34C)C1CCC2O (some centres undefined) | 5.33% (inactive) | 18.2% | 26% | inactive |  | inactive | inactive |  | 
8 | CCN1C[C@@]2(OC(=O)c3ccccc3NC(C)=O)CCC(OC)[C@@]34C5CC6C(OC)C[C@@](O)(C(CC23)[C@@H]14)C5(O)C6OC (some centres undefined) | 4.73% (inactive) | 10.9% | 17% | inactive |  | inactive | inactive |  | 
9 | C/C=C(\C)C(=O)OC1CC(OC(C)=O)[C@@]2(C(=O)OC)COC3C2[C@@]12CO[C@](O)(C(=O)OC)C2[C@](C)(C12OC1(C)C1CC2OC2OC=C[C@]21O)C3O (some centres undefined) | -3.34% (inactive) | -9.57% | -10.6% | inactive |  | 12.6 µM (active) | inactive |  | inactive
10 | C[C@@]12CC(c3ccoc3)OC(=O)C1CC[C@@]1(C)C2C2C=C[C@@]1(O)C(=O)O2 (some centres undefined) | 2.16% (inactive) | 24.2% | 26.2% | inactive |  | inactive | inactive | inactive | 
11 | OCC1CCCN2CCCCC12 (centres undefined) | 1.09% (inactive) | -1.96% | 1.94% | inactive |  | inactive | inactive | inactive | 
